The source of these data is PubChem BioAssay.

Calls of active or inactive are those of the source.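 How the source made its calls, unless noted: active means GFP response above 150% of the DMSO level; inconclusive means fewer than 70 events counted for a yeast strain; inactive means the rest.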

Experiment [1] can be described thus: reduced mouse 2C T cell binding to pMHC/ICAM-1 vesicles – MLPCN validation set, flow cytometry, LFA-1/ICAM-1 modulator project, pilot screen (AID 2523;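 active means response below a set limit, under 55% cells CD8-positive and vesicle-bound, and CD8 cells' 90th-percentile brightness under 279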;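 on vesicle binding response: mean PE anti-B7-1 fluorescence of CD8+ cells relative to row control; 100% = QL9-loaded vesicles with DMSO vehicle in the same plate row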). The settings on record: 2C mouse CD8+ T cells, at 7 µM, stronger effect = lower value; double positive events: measured here: CD8+/vesicle+ event percentage.
The target in experiment [2] is Integrin beta-1 (Homo sapiens) + Integrin alpha-4 (Homo sapiens) (UniProt P13612+P05556). In words: alpha4beta1 integrin LIBS antibody binding reduction – U937 cells, HUTS-21 mAb, flow cytometry, validation set, VLA-4 allosteric modulator project, pilot screen (AID 2674;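 active means inhibition above 50%, about 3 SD of the validation set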;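 further: antibody binding induced by the VLA-4 ligand LDV present at three times its Kd; 0% = LDV ligand with antibody and no compound and 100% = antibody without LDV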). Conditions: HUTS-21 LIBS mAb binding, at 6.7 µM, stronger effect = higher value, binding induced by LDV ligand.

Experiment [3] in a line: calorie-restriction mimetic ROS inhibitors, yeast – validation compound set, pilot screen (AID 2706;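 active means superoxide response below 65% of plate, a cut near 3 SD across the whole screen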;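 further: yeast exposed to compound for one week at 30 degrees C before staining; 100% = mean of all compound wells on the same plate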). The settings on record: S. cerevisiae aging, superoxide DHE fluorescence; at 10 µM, stronger effect = lower value.
Experiment [4] has as its target Beta-adrenergic receptor kinase 1 (Homo sapiens) (UniProt P25098). Description: GRK2 binders displacing RNA aptamer, biochemical, validation, human GRK2, bead flow cytometry (AID 488806;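 active means aptamer binding inhibition above 30%, about 3 SD of noise from non-fluorescent compounds; inactive means inhibition at or below 30%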). Conditions: bead-bound GRK2, FAM-aptamer displacement, at 10 µM, stronger effect = higher value.
Experiment [5] concerns the target Beta-2 adrenergic receptor (Homo sapiens) (UniProt P07550). Description: agonist-induced loss of surface beta2AR – cell-based, FAP fluorogen, flow cytometry, validation set, pilot screen (AID 504459;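 active means percent response above 42, roughly 3 SD of non-fluorescent test compounds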;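 further: agonist-driven loss of surface beta2AR via internalization measured by FAP dye flow cytometry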). The settings on record: Am2.2-beta2AR cells, at 10 µM, stronger effect = higher value.
The target in experiment [6] is AP-2 complex subunit beta (Homo sapiens) (UniProt P63010). Description: beta-arrestin/AP2 interaction blockers – biochemical, validation set, GST-AP2 beads, flow cytometry, pilot screen (AID 504541;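 active means inhibition above 54%, about 3 SD of non-fluorescent compounds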;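 further: AP2 carries R879A mutation and is captured from E. coli lysate; bead-bound FITC arrestin peptide fluorescence measuring arrestin peptide binding to AP2; 0% = DMSO wells and 100% = excess unlabeled arrestin peptide control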). Conditions: FITC arrestin peptide, at 10 µM, stronger effect = higher value, AP2 beta2 appendage fragment, R879A mutant.
Experiment [7] in a line: cytosolic pH regulators acting via V-ATPase – S. cerevisiae, pHLuorin, HTS validation (AID 504600; in the data active means response above about 15%;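 further: plate controls were DMSO for no effect and reference compound for full effect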). The settings on record: V-ATPase proton transport, at 10 µM, stronger effect = higher value.
Experiment [8] deals with anti-desmoglein-3 scFv antibody binding to human DSG3. In words: blockers of pathogenic pemphigus antibody–desmoglein-3 binding – biochemical, validation compound set, bead-based, flow cytometry, pilot screen (AID 588368;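 active means binding below the plate cutoff, the plate median minus 3 SD, with a reading above zero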;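 further: signal is the median channel fluorescence of bead-bound GFP antibody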). The settings on record: Protein G beads, DSG3-Fc, scFv-GFP binding, at 10 µM, stronger effect = lower value.
The nature of experiment [9]: Nile Red efflux blockade in pump-expressing yeast – validation compound set, multiplex, phenotypic, pilot screen (AID 588506;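 active means efflux inhibition above 0.42, the validation set average plus 4 SD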;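 further: Nile Red retained in cells so higher fluorescence means more efflux inhibition; 0 = negative control wells and 1 = enniatin B 25 µM full block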). Conditions: S. cerevisiae pump-expressing triplex, Nile Red efflux flow cytometry; at 10 µM; stronger effect = higher value; the pumps come from Candida albicans.
In experiment [10] the target is ATP-binding cassette sub-family B member 6 (Homo sapiens) (UniProt Q9NP58). In words: blockers of ABCB6-driven porphyrin uptake – K562-ABCB6 cells, flow cytometry, validation set, pilot screen (AID 588550;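 active means inhibition above the screen-wide mean plus 3 SD, about 51%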;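 further: 0% = DMSO wells and 100% = benzethonium chloride 70 µM positive control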). The settings on record: K562-ABCB6 porphyrin accumulation, 1 h, at 10 µM, stronger effect = higher value.
A short description of experiment [11]: AML differentiation inducers, ER-HoxA9 marrow cells – cell-based, GFP/MAC1 double positive, flow cytometry, validation set, primary screen (AID 588685;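 active means differentiation response of at least 50%, scaled between solvent and reference control, from cells with both markers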;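 further: compound exposure lasts four days before antibody staining and flow analysis; 0% = DMSO wells and 100% = 5 µM fulvestrant positive control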). The settings on record: stronger effect = higher value, normalized: vehicle 0, fulvestrant 100.
A short description of experiment [12]: hit retest on RPL19A-GFP reporter strain – cell-based, S. cerevisiae, flow cytometry, cherry picks, mother/daughter gates, confirmation (AID 2270;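 active means GFP response below 50% of the DMSO control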). The settings on record: 3 h, at 10 µM, stronger effect = lower value, 100 = same GFP as DMSO wells.
Experiment [13] in a line: yeast TOR pathway reporter LAP4-GFP change – cell-based, cherry picks, flow cytometry, mother/daughter gates, confirmation (AID 2271;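 active means GFP response above 150% of the DMSO control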;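 further: ratio of sample to DMSO plate mean so 100% equals DMSO level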). Conditions: S. cerevisiae LAP4-GFP strain, 3 h, at 10 µM, stronger effect = higher value, 100 means same as DMSO control.
Experiment [14] is described as follows: TOR pathway reporter MEP2-GFP, retest of hits – S. cerevisiae, flow cytometry GFP, cherry picks, confirmation (AID 2272;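 active means GFP response above 150% of the DMSO control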;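 further: ratio of well signal to plate DMSO mean so 100% equals DMSO level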). Conditions: S. cerevisiae MEP2-GFP strain, 3 h, at 10 µM, stronger effect = higher value.
The nature of experiment [15]: yeast AGP1-GFP fluorescence change, single-dose – cell-based, flow cytometry, S. cerevisiae, cherry picks, confirmation (AID 2273).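 Further: median GFP channel fluorescence over the whole cell population gate.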 The settings on record: S. cerevisiae AGP1-GFP strain, 3 h, at 10 µM.
Experiment [16] is described as follows: TOR pathway CIT2 reporter hit retest – S. cerevisiae, GFP fusion, cherry picks, mother/daughter gates, confirmation (AID 2274). Conditions: S. cerevisiae CIT2-GFP strain, flow cytometry, 3 h, at 10 µM, stronger effect = higher value.
Setting [17] is: measured here: daughter cell gate.

Integrin beta-1 (Homo sapiens) + Integrin alpha-4 (Homo sapiens), sequence (P05556 whole entry, looked up): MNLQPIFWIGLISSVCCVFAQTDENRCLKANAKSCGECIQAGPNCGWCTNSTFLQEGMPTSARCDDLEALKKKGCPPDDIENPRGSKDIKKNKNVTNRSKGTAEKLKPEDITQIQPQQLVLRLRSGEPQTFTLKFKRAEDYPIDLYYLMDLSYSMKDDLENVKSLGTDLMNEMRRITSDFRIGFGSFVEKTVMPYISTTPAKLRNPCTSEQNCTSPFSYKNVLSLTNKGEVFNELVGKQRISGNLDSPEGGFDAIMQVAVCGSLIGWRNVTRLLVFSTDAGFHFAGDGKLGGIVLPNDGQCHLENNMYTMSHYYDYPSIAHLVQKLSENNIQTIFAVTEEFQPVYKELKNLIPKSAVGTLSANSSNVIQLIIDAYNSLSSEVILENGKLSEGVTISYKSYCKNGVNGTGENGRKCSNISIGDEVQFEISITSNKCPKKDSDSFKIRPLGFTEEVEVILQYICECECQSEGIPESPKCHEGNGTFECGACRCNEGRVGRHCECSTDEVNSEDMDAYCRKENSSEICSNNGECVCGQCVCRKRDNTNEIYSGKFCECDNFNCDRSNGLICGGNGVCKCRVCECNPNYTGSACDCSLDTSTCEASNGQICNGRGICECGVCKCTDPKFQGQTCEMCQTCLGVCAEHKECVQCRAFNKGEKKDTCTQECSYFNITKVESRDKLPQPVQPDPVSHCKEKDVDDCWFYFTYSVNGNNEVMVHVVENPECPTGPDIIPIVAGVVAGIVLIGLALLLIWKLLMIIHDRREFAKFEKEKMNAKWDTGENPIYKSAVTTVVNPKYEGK
Integrin beta-1 (Homo sapiens) + Integrin alpha-4 (Homo sapiens), sequence (P13612 whole entry, looked up): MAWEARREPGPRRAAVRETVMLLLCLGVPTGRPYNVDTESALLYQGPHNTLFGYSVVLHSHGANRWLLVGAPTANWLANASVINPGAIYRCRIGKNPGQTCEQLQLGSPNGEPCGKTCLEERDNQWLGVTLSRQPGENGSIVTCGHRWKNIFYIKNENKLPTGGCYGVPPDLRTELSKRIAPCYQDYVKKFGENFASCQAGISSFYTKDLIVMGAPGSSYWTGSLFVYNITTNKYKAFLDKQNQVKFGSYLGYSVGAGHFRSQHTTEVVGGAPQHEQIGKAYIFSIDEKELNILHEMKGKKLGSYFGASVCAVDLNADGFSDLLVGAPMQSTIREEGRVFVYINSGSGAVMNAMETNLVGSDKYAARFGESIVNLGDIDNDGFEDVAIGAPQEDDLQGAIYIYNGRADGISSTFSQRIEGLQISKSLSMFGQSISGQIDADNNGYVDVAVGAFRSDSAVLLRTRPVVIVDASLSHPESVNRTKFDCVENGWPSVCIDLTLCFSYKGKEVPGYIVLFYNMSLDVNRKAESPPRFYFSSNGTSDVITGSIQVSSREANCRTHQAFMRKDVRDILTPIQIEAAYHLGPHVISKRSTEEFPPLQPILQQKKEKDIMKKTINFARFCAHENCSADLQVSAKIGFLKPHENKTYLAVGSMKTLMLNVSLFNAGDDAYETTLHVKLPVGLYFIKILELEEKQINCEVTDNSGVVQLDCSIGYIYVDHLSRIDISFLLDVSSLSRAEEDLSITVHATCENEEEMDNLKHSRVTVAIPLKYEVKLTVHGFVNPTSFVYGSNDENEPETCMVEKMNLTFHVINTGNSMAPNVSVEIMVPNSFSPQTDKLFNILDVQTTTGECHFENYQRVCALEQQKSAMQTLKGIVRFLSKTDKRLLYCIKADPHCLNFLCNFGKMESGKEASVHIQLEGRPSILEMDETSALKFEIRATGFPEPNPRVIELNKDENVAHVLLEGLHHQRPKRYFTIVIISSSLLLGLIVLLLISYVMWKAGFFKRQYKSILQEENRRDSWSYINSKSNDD
ATP-binding cassette sub-family B member 6 (Homo sapiens), sequence (Q9NP58 whole entry, looked up): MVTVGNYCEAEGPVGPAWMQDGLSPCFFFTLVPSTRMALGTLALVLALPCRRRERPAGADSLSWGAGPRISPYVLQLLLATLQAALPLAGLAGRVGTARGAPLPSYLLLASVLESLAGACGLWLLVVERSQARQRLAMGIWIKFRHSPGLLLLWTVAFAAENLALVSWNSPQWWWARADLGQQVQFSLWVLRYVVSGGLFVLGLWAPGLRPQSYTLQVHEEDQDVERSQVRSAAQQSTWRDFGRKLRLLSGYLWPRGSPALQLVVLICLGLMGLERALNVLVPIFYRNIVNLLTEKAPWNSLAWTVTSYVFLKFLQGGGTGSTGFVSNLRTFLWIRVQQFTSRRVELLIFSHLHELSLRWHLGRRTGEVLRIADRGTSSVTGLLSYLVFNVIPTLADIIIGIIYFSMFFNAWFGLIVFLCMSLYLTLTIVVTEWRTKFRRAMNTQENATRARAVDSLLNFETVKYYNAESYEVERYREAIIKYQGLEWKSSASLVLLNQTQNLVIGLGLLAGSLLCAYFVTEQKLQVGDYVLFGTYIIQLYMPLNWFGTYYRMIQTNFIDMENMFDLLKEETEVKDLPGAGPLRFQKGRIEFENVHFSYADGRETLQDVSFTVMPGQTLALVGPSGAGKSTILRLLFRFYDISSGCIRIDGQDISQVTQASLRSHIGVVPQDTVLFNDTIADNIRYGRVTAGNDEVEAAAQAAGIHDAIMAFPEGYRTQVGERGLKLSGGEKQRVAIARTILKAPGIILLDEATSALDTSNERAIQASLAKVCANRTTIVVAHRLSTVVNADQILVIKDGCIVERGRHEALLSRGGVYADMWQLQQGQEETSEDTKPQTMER
AP-2 complex subunit beta (Homo sapiens), sequence (P63010 whole entry, looked up, the tested form may be a part, one chain of several): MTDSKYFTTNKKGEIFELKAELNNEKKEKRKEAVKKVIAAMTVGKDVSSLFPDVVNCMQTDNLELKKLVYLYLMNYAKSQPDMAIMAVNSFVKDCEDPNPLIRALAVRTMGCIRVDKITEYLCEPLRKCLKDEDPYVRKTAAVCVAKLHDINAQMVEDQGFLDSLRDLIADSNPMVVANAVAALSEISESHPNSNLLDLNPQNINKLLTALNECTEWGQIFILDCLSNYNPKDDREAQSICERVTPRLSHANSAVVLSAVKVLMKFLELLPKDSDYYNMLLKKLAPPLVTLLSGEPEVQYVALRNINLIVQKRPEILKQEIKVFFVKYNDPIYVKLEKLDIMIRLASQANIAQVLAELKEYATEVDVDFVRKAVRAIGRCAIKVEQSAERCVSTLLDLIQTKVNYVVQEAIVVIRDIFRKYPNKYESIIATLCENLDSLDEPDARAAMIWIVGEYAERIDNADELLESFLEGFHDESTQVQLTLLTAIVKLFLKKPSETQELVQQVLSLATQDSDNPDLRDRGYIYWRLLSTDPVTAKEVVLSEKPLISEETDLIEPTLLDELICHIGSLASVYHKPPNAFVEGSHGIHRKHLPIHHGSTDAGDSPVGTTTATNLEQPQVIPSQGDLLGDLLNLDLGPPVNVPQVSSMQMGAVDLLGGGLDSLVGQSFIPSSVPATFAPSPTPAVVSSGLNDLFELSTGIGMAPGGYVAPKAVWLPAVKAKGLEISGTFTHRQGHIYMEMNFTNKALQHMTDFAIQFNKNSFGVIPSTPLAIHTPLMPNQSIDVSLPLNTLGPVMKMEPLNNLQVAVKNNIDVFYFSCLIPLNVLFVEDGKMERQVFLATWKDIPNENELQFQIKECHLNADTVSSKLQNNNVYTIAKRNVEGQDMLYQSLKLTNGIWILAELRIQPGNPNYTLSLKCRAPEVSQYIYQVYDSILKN
Beta-adrenergic receptor kinase 1 (Homo sapiens), sequence (P25098 whole entry, looked up): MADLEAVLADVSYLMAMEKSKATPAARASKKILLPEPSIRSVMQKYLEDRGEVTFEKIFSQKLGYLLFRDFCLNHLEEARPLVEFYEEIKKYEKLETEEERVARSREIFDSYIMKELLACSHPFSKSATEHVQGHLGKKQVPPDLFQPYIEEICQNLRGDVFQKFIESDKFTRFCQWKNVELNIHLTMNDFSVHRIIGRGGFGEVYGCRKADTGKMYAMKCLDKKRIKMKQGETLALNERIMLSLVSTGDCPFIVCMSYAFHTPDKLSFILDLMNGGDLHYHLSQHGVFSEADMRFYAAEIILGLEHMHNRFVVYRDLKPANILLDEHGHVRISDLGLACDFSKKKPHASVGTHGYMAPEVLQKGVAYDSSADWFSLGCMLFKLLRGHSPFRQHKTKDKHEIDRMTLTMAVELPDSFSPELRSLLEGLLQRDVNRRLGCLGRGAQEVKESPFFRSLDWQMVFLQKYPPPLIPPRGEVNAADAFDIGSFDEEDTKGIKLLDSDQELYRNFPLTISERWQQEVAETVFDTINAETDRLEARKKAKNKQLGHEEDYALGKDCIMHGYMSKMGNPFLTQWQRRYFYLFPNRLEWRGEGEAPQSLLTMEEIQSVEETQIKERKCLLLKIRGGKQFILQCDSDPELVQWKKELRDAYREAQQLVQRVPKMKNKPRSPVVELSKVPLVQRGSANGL
Beta-2 adrenergic receptor (Homo sapiens), sequence (P07550 whole entry, looked up): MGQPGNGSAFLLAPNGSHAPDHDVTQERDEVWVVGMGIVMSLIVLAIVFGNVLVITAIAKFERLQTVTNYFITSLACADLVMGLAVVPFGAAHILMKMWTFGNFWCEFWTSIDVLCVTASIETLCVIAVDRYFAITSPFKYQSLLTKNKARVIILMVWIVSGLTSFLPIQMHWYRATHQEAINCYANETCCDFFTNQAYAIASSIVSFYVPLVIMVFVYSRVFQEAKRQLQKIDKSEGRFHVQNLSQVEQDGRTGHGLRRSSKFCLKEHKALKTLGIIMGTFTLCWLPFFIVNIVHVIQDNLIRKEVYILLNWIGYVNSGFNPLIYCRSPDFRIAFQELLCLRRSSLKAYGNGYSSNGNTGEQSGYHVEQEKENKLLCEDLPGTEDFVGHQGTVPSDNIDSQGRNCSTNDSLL

On to `COCc1cc(=O)[nH]c(Nc2nc3ccccc3o2)n1`, for which, in [1], the double positive events was 62.6%. Further, in experiment [1], the vesicle binding response is 117% (inactive). For the same compound, the inhibition in [2] was -7.93% (inactive); in experiment [6], -0.3% (inactive); in [10], 4% (inactive). Also, the superoxide response (% of plate) in experiment [3] is 86.3% (inactive). Further, the aptamer binding inhibition in [4] was 3% (inactive). For the same compound, the figures for the response in experiment [5] and in experiment [7] were -16.5% (inactive) and 6.3% (inactive), respectively. The binding (% of control) in experiment [8] is 108% (inactive). In experiment [9], the efflux inhibition (fraction of control) was 0 (inactive). In [11], the differentiation response was 6.83% (inactive).

With `CCC(=O)OCCNc1cc(Sc2nc3ccccc3s2)c2nonc2c1[N+](=O)[O-]`, the GFP response vs DMSO was 90.5% (inactive) in experiment [12] and 97.8% (inactive) in experiment [14]. In experiment [13], the GFP response relative to DMSO was 254% (active). Also, the GFP response, % of DMSO was 124% (inactive) in experiment [15] and 80.8% (inactive) in experiment [16].

`CCS(=O)(=O)Nc1cc(OC)c(OC)cc1Cc1nccc2cc(OC)c(OC)cc12` yielded a double positive events in [1] of 57.8%. For the same compound, in [1], the vesicle binding response was 90.7% (inactive). Further, the inhibition in experiment [2] is -9.63% (inactive); in [6] it was -7.26% (inactive); in experiment [10], 0% (inactive). In addition, in [3], the superoxide response (% of plate) is 93.2% (inactive). Moreover, the aptamer binding inhibition in experiment [4] was -1% (inactive). For the same compound, the response in [5] was -40% (inactive); in experiment [7] it was 4.6% (inactive). In experiment [8], the binding (% of control) was 106% (inactive). Moreover, the efflux inhibition (fraction of control) in experiment [9] was 0.08 (inactive). Further, in experiment [11], the differentiation response is -5.97% (inactive).

As to `CN1[C@@H](CC(=O)c2ccccc2)CCC[C@H]1C[C@H](O)c1ccccc1`, the double positive events in experiment [1] was 61.3%. In addition, the vesicle binding response in experiment [1] is 176% (inactive). Moreover, the values for the inhibition in experiment [2], in [6] and in [10] were 6.4% (inactive), -9.53% (inactive) and 3% (inactive), respectively. Also, the superoxide response (% of plate) in experiment [3] is 93.3% (inactive). Further, the aptamer binding inhibition in experiment [4] is 4% (inactive). Further, the response is 12.9% (inactive) in [5] and 3.14% (inactive) in [7]. Further, in experiment [8], the binding (% of control) was 103% (inactive). Moreover, in [9], the efflux inhibition (fraction of control) is -0.06 (inactive). Further, the differentiation response in experiment [11] was -0.8% (inactive).

As to `Cc1nc2ccc(Br)cn2c1NC(C)(C)C`, the GFP response vs DMSO in experiment [12] is 98.4% (inactive); in experiment [14], 100% (inactive). Besides, the GFP response relative to DMSO in experiment [13] is 96.2% (inactive). The GFP response, % of DMSO in experiment [15] is 97.6% (inactive); in [16], 102% (inactive).

With `CC(OC(=O)c1cccs1)C(=O)Nc1nc(-c2ccccc2)cs1` (stereo unspecified), the GFP response vs DMSO in experiment [12] was 98.7% (inactive); in experiment [14], 99.5% (inactive). For the same compound, the GFP response relative to DMSO in experiment [13] is 94.2% (inactive). Moreover, the GFP response, % of DMSO in experiment [15] was 94.9% (inactive); in experiment [16], 101% (inactive).

Consider `O=C(NOC(=O)c1ccccc1)c1ccccc1`, for which the GFP response vs DMSO is 108% (inactive) in experiment [12] and 130% (inactive) in [14]. The GFP response relative to DMSO in [13] is 118% (inactive). Besides, the GFP response, % of DMSO in experiment [15] is 88.2% (inactive); in experiment [16] it was 113% (inactive); in experiment [16] (setting [17]) it was 103%; in [16] (measured here: mother cell gate), 96.6%.

As to `Cc1ccc2c(c1)C1CN(C)CCC1N2C(=O)c1ccc(Cl)c(S(=O)(=O)N2CCOCC2)c1` (stereo unspecified), the GFP response vs DMSO in experiment [12] and in experiment [14] was 102% (inactive) in each case. For the same compound, the GFP response relative to DMSO in experiment [13] was 107% (inactive). In addition, the GFP response, % of DMSO in [15] is 102% (inactive); in experiment [16], 112% (inactive).

Take `Cc1oc2c(C)c3oc(=O)c4c(c3cc2c1C)CCCC4`: the double positive events in experiment [1] is 54.6%. In [1], the vesicle binding response was 32.8% (active). The inhibition in experiment [2] is -22.2% (inactive); in [6] it was -2.86% (inactive); in experiment [10], 2% (inactive). For the same compound, the superoxide response (% of plate) in experiment [3] is 114% (inactive). The aptamer binding inhibition in [4] is 3% (inactive). Also, the response in experiment [5] was -4.45% (inactive); in [7] it was 0.57% (inactive). The binding (% of control) in experiment [8] was 89.1% (inactive). Moreover, in [9], the efflux inhibition (fraction of control) was -0.2 (inactive). The differentiation response in experiment [11] is 2.2% (inactive).

`O=C(O)CSC1CC(=O)N(c2ccc(Cl)cc2)C1=O` (stereo unspecified): the results for the GFP response vs DMSO in experiment [12] and in [14] were 93.1% (inactive) and 108% (inactive), respectively. Besides, the GFP response relative to DMSO in [13] was 102% (inactive). Further, the GFP response, % of DMSO was 97.3% (inactive) in [15], 104% (inactive) in [16] and 90.5% in experiment [16] (setting [17]).
